# According to PubChem BioAssay AID2284090 (EPA ToxCast):
# The source made the active and inactive calls. Rule for the calls: active = hit-call score of the fitted dose curve at least 0.9, where 1 is the maximum; inactive = score below 0.9.
# Target: Cytochrome P450 2C19 (Homo sapiens) (UniProt P33261)
# Assay: ERF_FR_ADME_hCYP2C19_Omeprazole: Eurofins (ERF) CYP450-related Enzyme Activity (ADME) Assay for CYP2C19, Omeprazole Substrate
# Method: ERF_FR_ADME_hCYP2C19_Omeprazole is a biochemical, single-readout assay that uses extracted gene-proteins in a cell-free assay. Measurements were taken 0.16 hour after chemical dosing in a 96-well plate. See CYP2C19 inhibition (HLM, omeprazole substrate).ERF_FR_ADME_hCYP2C19_Omeprazole is an assay component calculated from the ERF_FR_ADME_hCYP2C19_Omeprazole assay. It is designed to measure enzyme activity using a type of enzyme reporter as detected by peak area response of 5-hydroxyomeprazole with HPLC-MS/MS technology.Data from the assay component ERF_FR_ADME_hCYP2C19_Omeprazole was analyzed at the assay endpoint, ERF_FR_ADME_hCYP2C19_Omeprazole, in the positive analysis fitting direction relative to acetonitrile as the negative control and baseline of activity. Using a type of enzyme reporter, loss-of-signal activity can be used to understand changes in enzymatic activity as they relate to gene CYP2C19. To generalize the intended target to other relatable targets, this assay endpoint is annotated to the cyp intended target family, where the subfamily is steroidogenesis-related.
# Assay is performed using 0.5uM omeprazole, cells are pre-incubated for 5 minutes, and then 10 minutes incubation with NADPH at 37C. Test Sample Requirements: Minimum for 1) Screen: 100 ul of 10 mM stock -OR- 1 to 2 mg (pre-weighed). 2) Dose Response: 250 ul of 10 mM stock -OR- 1.5 to 2 mg (pre-weighed).
# Chain of Cytochrome P450 2C19 (Homo sapiens) (P33261 whole entry, looked up): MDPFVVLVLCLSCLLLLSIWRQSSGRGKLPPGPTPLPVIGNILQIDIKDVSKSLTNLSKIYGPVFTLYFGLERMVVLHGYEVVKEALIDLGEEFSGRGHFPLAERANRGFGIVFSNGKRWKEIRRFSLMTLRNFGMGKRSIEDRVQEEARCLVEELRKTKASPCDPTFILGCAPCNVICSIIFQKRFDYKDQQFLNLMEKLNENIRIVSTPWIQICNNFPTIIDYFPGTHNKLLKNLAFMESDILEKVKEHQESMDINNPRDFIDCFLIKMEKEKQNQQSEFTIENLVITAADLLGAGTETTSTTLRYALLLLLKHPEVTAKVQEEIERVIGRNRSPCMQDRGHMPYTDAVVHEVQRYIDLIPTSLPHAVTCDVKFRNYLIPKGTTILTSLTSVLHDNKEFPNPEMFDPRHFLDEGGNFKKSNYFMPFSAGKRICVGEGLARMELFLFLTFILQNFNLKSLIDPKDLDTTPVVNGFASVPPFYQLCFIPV
row,Compound,AC50
1,O=C(/C=C/c1ccc(O)cc1)CC(=O)/C=C/c1ccc(O)cc1,1740 nM (active)
